For 1 compound, cytotoxicity results are on record in PubChem BioAssay AID651994 (Sanford-Burnham Center for Chemical Genomics, 2013).

Out of some 2,500 compounds screened, about 790 (32%) were called active.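 The calls were made as follows: active = mean cytotoxicity at 5 µM above about 25% (limit read from the data); inactive = the rest.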 The entries come from a sample that favours actives as a whole.

A short description of this experiment: cell viability loss, Sufu-null reporter line – ATP luminescence, single concentration, cytotoxicity control for Gli-SUFU antagonist project, confirmation (AID 651994).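 Also: cells exposed to compound overnight for roughly 16 to 18 hours; plate controls were DMSO wells with cells for no effect and medium without cells for full effect.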 Particulars: Sufu-KO-LIGHT cells cytotoxicity, at 5 µM, stronger effect = higher value.
`CCOc1cccc(=NC2CCCCC2)c2c(C)[nH]c(C)c12`: the cytotoxicity is 32.3% (active).
